This note sets out measurements from PubChem BioAssay (EPA / NIEHS).

Assay [1] in a line: ATG_CRE_CIS: Attagene CIS-FACTORIAL HepG2 Assay for human cAMP Responsive Element (CRE) binding protein 3 (AID 2282926). Particulars: HepG2 CRE cis-reporter, Attagene multiplexed mRNA; actives raise or lower the signal. In a few lines: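 Cells carrying cis-regulated reporter constructs respond through their own endogenous factors. After 24 h treatment, RNA is reverse-transcribed, amplified, labelled and sized by capillary electrophoresis; up- and down-regulation are both scored against vehicle.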

In assay [2] the target is CCAAT/enhancer-binding protein beta (Homo sapiens) (UniProt P17676). Put plainly: ATG_C_EBP_CIS: Attagene CIS-FACTORIAL HepG2 Assay for human CCAAT/Enhancer Binding Protein (C/EBP) beta (AID 2282927). Particulars: HepG2 Attagene cis-factorial transcription factor reporter; actives raise or lower the signal. The method, boiled down:
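Chemical-treated HepG2 cells (24 h) bearing cis-regulated reporter constructs were processed for total RNA, then reverse transcription, PCR amplification, fluorescent primer extension and fragment analysis; gain- and loss-of-signal were fitted against DMSO.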

A short description of assay [3]: ATG_CMV_CIS: Attagene CIS-FACTORIAL HepG2 Assay for human CMV (Internal Marker) (AID 2282928).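 Also: endpoint acts as a background internal control marker rather than a target.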 The following applies: HepG2 CMV promoter reporter, transcription factor profiling; actives raise or lower the signal. The method, boiled down:
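Bidirectional fits against DMSO are applied to reporter mRNA, read by RT-PCR with capillary electrophoresis, from HepG2 cells exposed 24 h. The endpoint serves as an internal CMV background marker within the cis-factorial reporter panel.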

Assay [4] is described as follows: ATG_DR4_LXR_CIS: Attagene CIS-FACTORIAL HepG2 Assay for human Liver X Receptor (LXR), DR4 submotif (AID 2282929). Particulars: HepG2 Attagene DR4 cis-reporter, mRNA transcription; actives raise or lower the signal. In a few lines:
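After transient transfection with multiplexed cis-promoter reporter units, HepG2 cells received test chemicals for 24 h. Reporter mRNA induction, detected by fluorescence after RT-PCR and capillary electrophoresis, was scored relative to DMSO.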

The target in assay [5] is Aryl hydrocarbon receptor (Homo sapiens) (UniProt P35869). Kind of assay: ATG_Ahr_CIS: Attagene CIS-FACTORIAL HepG2 Assay for human Aryl Hydrocarbon Receptor (Ahr) (AID 2282930). Particulars: HepG2 AhR cis-factorial reporter transcription; actives raise or lower the signal. In a few lines:
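Following 24 h of chemical dosing, transfected HepG2 liver cells with cis-driven reporter units were lysed for RNA; reporter mRNA was quantified via RT-PCR and capillary electrophoresis, and responses fitted bidirectionally from DMSO.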

Assay [6] is described as follows: ATG_AP_1_CIS: Attagene CIS-FACTORIAL HepG2 Assay for human Activator Protein 1 (AP-1) (AID 2282931). The following applies: HepG2 Attagene cis-factorial AP-1 reporter mRNA; actives raise or lower the signal. The method, boiled down: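 After 24 h incubation with test chemical, RNA from transfected HepG2 cells was reverse-transcribed, amplified, fluorescently labelled and digested before capillary electrophoresis. Reporters were driven by cis-regulatory promoters; activity fitted bidirectionally versus DMSO.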

Assay [7] is described as follows: ATG_AP_2_CIS: Attagene CIS-FACTORIAL HepG2 Assay for human Activator Protein 2 (AP-2) (AID 2282932). The following applies: HepG2 AP-2 cis-reporter, Attagene transcription factor profiling; actives raise or lower the signal. In a few lines:
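Cells (HepG2) transfected with promoter-driven reporter constructs, treated 24 h. Total RNA reverse-transcribed, reporter cDNA PCR-amplified, FAM-labelled by primer extension, digested, resolved by capillary electrophoresis. Activity fitted both directions versus DMSO.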

Assay [8] in a line: ATG_BRE_CIS: Attagene CIS-FACTORIAL HepG2 Assay for human Bone Morphogenetic Protein (BMP) Response Element (BRE) (AID 2282933). The following applies: HepG2 BMP response element reporter, Attagene transcription factor profiling; actives raise or lower the signal. The method, boiled down:
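Read-out: reporter mRNA induction quantified by RT-PCR and capillary electrophoresis after 24 h chemical exposure of transfected HepG2 cells. Endogenous factor activity on the BMP response element; gain or loss fitted against DMSO baseline.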

The target of assay [9] is Retinoic acid receptor alpha (Homo sapiens) (UniProt P10276). Kind of assay: ATG_DR5_RAR_CIS: Attagene CIS-FACTORIAL HepG2 Assay for human Retinoic Acid Receptor Alpha (RARE), DR5 submotif (AID 2282934). The following applies: HepG2 Attagene cis-factorial RARE DR5 reporter, mRNA; actives raise or lower the signal. The method, boiled down: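 Transfected HepG2 reporter cells are exposed to chemicals for 24 h. Then RNA is extracted and the DR5 element reporter transcript is measured by RT-PCR and capillary electrophoresis, with bidirectional curve fitting relative to DMSO.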

Assay [10] addresses Transcription factor E2F1 (Homo sapiens) (UniProt Q01094). Put plainly: ATG_E2F_CIS: Attagene CIS-FACTORIAL HepG2 Assay for human E2F Transcription Factor 1 (AID 2282935). The following applies: HepG2 Attagene cis-reporter, E2F reporter RNA transcripts; actives raise or lower the signal. The method, boiled down:
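First, HepG2 cells were transfected with reporter transcription units. Next, they were dosed for 24 h. Then RNA was isolated, converted to cDNA, PCR-amplified, FAM-labeled, HpaI-digested and analyzed by capillary electrophoresis.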

Activity calls are given as the source filed them. The calls were made as follows: active = hit-call score of the fitted dose curve at least 0.9, where 1 is the maximum; inactive = score below 0.9.

Sequence of CCAAT/enhancer-binding protein beta (Homo sapiens) (P17676 whole entry, looked up, the tested form may be a part): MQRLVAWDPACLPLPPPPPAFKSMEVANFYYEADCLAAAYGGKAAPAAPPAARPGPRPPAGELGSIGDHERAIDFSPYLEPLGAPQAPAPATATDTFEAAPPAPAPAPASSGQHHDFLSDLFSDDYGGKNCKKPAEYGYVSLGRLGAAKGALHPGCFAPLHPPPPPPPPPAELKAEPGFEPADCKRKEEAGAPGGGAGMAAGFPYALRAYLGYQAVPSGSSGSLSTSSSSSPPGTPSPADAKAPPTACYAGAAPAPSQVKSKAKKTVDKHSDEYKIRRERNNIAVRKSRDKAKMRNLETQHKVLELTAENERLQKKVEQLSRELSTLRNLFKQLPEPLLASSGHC
Sequence of Aryl hydrocarbon receptor (Homo sapiens) (P35869 whole entry, looked up): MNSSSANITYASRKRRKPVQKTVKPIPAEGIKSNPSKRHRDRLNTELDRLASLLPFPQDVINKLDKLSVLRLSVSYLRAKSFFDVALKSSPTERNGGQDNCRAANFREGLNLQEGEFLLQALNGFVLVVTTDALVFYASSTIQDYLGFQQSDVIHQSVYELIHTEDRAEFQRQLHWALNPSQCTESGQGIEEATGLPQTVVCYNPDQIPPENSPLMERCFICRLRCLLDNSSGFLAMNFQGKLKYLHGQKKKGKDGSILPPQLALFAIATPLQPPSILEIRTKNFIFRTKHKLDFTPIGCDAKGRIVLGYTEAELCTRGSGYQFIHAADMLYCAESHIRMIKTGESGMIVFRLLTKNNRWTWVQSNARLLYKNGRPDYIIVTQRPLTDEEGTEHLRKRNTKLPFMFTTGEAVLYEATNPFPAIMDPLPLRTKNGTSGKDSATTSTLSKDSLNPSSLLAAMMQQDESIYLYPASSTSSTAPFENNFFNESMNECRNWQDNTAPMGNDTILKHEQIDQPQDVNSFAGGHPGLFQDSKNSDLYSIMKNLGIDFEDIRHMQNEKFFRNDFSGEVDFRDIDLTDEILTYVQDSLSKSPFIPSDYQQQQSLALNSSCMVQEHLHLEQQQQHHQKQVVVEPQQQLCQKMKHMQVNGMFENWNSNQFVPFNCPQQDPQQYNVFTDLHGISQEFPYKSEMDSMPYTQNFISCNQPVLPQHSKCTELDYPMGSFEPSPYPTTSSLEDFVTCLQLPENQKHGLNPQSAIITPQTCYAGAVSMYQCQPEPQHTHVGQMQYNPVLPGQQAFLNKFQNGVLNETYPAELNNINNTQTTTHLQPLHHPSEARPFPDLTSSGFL
Sequence of Transcription factor E2F1 (Homo sapiens) (Q01094 whole entry, looked up): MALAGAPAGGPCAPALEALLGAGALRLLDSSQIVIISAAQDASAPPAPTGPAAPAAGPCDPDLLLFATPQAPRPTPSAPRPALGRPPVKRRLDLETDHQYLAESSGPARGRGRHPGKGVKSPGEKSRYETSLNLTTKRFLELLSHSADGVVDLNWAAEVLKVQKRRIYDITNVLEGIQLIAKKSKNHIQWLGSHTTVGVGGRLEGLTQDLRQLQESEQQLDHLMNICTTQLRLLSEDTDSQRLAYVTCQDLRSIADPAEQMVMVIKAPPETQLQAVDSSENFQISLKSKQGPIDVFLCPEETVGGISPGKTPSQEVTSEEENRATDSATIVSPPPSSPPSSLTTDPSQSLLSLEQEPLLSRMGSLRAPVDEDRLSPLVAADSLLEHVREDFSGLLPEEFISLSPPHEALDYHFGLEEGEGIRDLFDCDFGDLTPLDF
Sequence of Retinoic acid receptor alpha (Homo sapiens) (P10276 whole entry, looked up): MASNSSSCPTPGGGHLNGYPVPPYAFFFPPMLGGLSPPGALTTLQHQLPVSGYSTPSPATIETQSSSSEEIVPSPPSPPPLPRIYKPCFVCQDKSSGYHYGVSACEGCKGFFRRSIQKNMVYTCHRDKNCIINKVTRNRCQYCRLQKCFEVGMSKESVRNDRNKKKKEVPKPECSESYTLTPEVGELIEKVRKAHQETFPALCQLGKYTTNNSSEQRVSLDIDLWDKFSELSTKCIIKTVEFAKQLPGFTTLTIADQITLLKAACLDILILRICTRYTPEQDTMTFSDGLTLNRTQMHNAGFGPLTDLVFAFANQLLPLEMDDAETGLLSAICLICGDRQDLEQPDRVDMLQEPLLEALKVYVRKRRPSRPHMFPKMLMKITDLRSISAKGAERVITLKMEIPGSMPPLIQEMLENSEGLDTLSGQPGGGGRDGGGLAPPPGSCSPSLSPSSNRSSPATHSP

Take `Cc1ccc(C=O)s1`: the outcome in assay [1], in assay [2], in assay [3], in assay [4], in [5] and in assay [6] was inactive. The call in assay [7], in assay [8], in [9] and in assay [10] was inactive.
As for `O=Cc1ccc(F)cc1`, the molecule was classed as inactive in [1], in assay [2], in [3], in assay [4], in [5] and in assay [6]. Also, the molecule was called inactive in assay [7], in assay [8] and in [10].
In the case of `CCCCCNCCCCC`, the result in assay [1], in assay [2], in assay [3], in assay [4], in assay [5] and in assay [6] was inactive. Moreover, the molecule was classed as inactive in assay [7], in assay [8], in [9] and in assay [10].
As for `COc1ccc(Cl)cc1C`, the molecule was classed as inactive in [1], in assay [2], in assay [3], in [4], in assay [6] and in [7]. Also, the molecule was called inactive in assay [8], in assay [9] and in assay [10]. Further, the AC50 (as a rule, the midpoint of the concentration-response curve, whichever way the signal moves) in [5] is 36.9 µM (active).
As to `COc1ccc(NC(=O)CC(C)=O)cc1`, the outcome in [1], in assay [2], in assay [3], in [4], in assay [5] and in [6] was inactive. Further, the call in assay [7], in assay [8], in assay [9] and in [10] was inactive.
Turning to `CCCOCC(C)O` (centres undefined), the outcome in assay [1], in assay [2], in [3], in [4], in [5] and in [6] was inactive. The call in assay [7], in [8], in assay [9] and in assay [10] was inactive.
As to `CC1(C)OC[C@@H]2O[C@@]3(C(=O)O)OC(C)(C)O[C@H]3[C@@H]2O1`, the molecule was called inactive in assay [1], in assay [2], in assay [3], in assay [4], in assay [5] and in assay [6]. The outcome in assay [7], in [8], in [9] and in [10] was inactive.
Regarding `O=C(O)CCCCCCCC(=O)O`, the result in [1], in assay [2], in [3], in assay [4], in [5] and in assay [6] was inactive. Also, the outcome in assay [7], in assay [8], in assay [9] and in [10] was inactive.
As for `CC(C)(C#N)c1cc(Cn2cncn2)cc(C(C)(C)C#N)c1`, the outcome in assay [1], in assay [2], in assay [3], in [4], in assay [5] and in [6] was inactive. Further, the result in assay [7], in assay [8] and in [10] was inactive.
For the molecule `[Ca+2]`, the molecule was called inactive in assay [1], in [2], in assay [3], in assay [4], in assay [5] and in assay [6]. Further, the outcome in [7], in [8] and in assay [10] was inactive.
`O=C1CCCCCCCCCCOCCCCO1`: the call in assay [1], in [2], in assay [3], in assay [5], in assay [6] and in assay [7] was inactive. Also, the molecule was called inactive in [9] and in assay [10]. The concentration at half-maximal activity (AC50) in assay [4] was 74.1 µM (active); in [8], 100 µM (active).
Turning to `Nc1nc2ccc([N+](=O)[O-])cc2s1`, the call in assay [1], in [2], in assay [3], in [4], in assay [6] and in assay [7] was inactive. Besides, the molecule was classed as inactive in [9] and in assay [10]. Moreover, the AC50 in assay [5] was 5.26 µM (active); in assay [8], 100 µM (active).
With `CCN(CC)c1ccc2c(-c3ccccc3C(=O)O)c3ccc(=[N+](CC)CC)cc-3oc2c1`, the result in assay [1], in assay [2], in assay [3], in assay [5], in assay [6] and in assay [7] was inactive. Also, the result in assay [10] was inactive. The figures for the AC50 in [4] and in [8] were 130 µM (active) and 158 µM (active), respectively.
For the molecule `O=C(COc1ccc(Cl)cc1)N1CCN(Cc2ccc3c(c2)OCO3)CC1`, the molecule was called inactive in assay [1], in [2], in assay [4], in assay [5], in assay [6] and in [7]. In addition, in assay [10], the outcome was inactive. The figures for the AC50 in [3] and in [8] were 24.9 µM (active) and 93.6 µM (active), respectively.
Consider `CSc1nc(NC2CC2)nc(NC(C)(C)C)n1`, for which the call in [1], in assay [2], in assay [4], in assay [5], in assay [7] and in [8] was inactive. Further, the molecule was classed as inactive in assay [9] and in [10]. Further, the AC50 is 60.5 µM (active) in assay [3] and 47.5 µM (active) in assay [6].
As to `CC(C)(C)C(=O)c1ccccc1`, the call in [1], in assay [2], in assay [3], in assay [4], in assay [5] and in [6] was inactive. Besides, the call in assay [7], in assay [8] and in assay [10] was inactive.
As to `Nc1ccc(S(N)(=O)=O)cc1`, the call in [1], in assay [2], in [3], in [4], in assay [5] and in assay [6] was inactive. Further, the molecule was called inactive in [7], in [8] and in [10].
`CN1Cc2c(N)cccc2C(c2ccccc2)C1` (centres undefined): the call in assay [1], in assay [2], in [3], in assay [4], in assay [6] and in [7] was inactive. Also, the call in assay [8], in assay [9] and in assay [10] was inactive. In assay [5], the AC50 is 59.1 µM (active).
`C=CC[N+](C)(C)CC=C`: the molecule was called inactive in [1], in [2], in assay [3], in [4], in assay [5] and in assay [6]. Moreover, the molecule was classed as inactive in [7], in assay [8] and in assay [10].
As for `CC(C)=CCC/C(C)=C/COC=O`, the molecule was called inactive in assay [1], in assay [2], in [3], in assay [4], in assay [5] and in assay [6]. The molecule was called inactive in assay [7], in [8] and in assay [10].
As to `CC(=O)O[C@]1(C(C)=O)CC[C@H]2[C@@H]3C[C@H](C)C4=CC(=O)CC[C@]4(C)[C@H]3CC[C@@]21C`, the result in assay [1], in assay [2], in assay [3], in assay [4], in [5] and in [6] was inactive. The call in assay [7], in [8] and in assay [10] was inactive.
In the case of `OCCOc1cccc(OCCO)c1`, the result in assay [1], in [2], in assay [3], in assay [4], in [5] and in [6] was inactive. Moreover, the call in [7], in assay [8], in [9] and in assay [10] was inactive.
In the case of `CC(=O)c1c(C)cc(C(C)(C)C)cc1C`, the molecule was called inactive in [1], in [2], in assay [3], in [4], in assay [5] and in assay [6]. Besides, the call in [7], in assay [8], in assay [9] and in assay [10] was inactive.
Turning to `CC(C)(C)c1n[nH]c(=S)n(N)c1=O`, the molecule was classed as inactive in [1], in [2], in assay [3], in assay [4], in assay [6] and in assay [7]. Besides, the molecule was classed as inactive in assay [8] and in assay [10]. The AC50 in assay [5] is 23.9 µM (active).
`C=O`: the call in [1], in assay [2], in assay [3], in [4], in assay [5] and in [6] was inactive. Besides, the result in assay [7], in assay [8], in assay [9] and in assay [10] was inactive.
